Test [1] addresses Platelet-derived growth factor receptor beta (Homo sapiens) (UniProt P09619). The settings on record: at 1 µM.
Test [2] has as its target Tyrosine-protein kinase FRK (Homo sapiens) (UniProt P42685). The settings on record: at 0.1 µM.
Test [3] has the same target. The settings on record: at 1 µM.
Test [4] concerns the target Protein-tyrosine kinase 2-beta (Homo sapiens) (UniProt Q14289). Conditions: at 0.1 µM.
Test [5] has the same target. The settings on record: at 1 µM.
Test [6] addresses Proto-oncogene tyrosine-protein kinase receptor Ret (Homo sapiens) (UniProt P07949). Conditions: at 0.1 µM.
The target is the same in test [7]. The settings on record: at 1 µM.
For test [8], the system named is Proto-oncogene tyrosine-protein kinase receptor Ret (Homo sapiens), P07949 [V804L]. Conditions: at 0.1 µM.
Test [9] has the same test system. Conditions: at 1 µM.
Test [10] relates to Proto-oncogene tyrosine-protein kinase receptor Ret (Homo sapiens), P07949 [Y791F]. The settings on record: at 0.1 µM.
Chain of Proto-oncogene tyrosine-protein kinase receptor Ret (Homo sapiens), P07949 [Y791F] (P07949 whole entry Y791F): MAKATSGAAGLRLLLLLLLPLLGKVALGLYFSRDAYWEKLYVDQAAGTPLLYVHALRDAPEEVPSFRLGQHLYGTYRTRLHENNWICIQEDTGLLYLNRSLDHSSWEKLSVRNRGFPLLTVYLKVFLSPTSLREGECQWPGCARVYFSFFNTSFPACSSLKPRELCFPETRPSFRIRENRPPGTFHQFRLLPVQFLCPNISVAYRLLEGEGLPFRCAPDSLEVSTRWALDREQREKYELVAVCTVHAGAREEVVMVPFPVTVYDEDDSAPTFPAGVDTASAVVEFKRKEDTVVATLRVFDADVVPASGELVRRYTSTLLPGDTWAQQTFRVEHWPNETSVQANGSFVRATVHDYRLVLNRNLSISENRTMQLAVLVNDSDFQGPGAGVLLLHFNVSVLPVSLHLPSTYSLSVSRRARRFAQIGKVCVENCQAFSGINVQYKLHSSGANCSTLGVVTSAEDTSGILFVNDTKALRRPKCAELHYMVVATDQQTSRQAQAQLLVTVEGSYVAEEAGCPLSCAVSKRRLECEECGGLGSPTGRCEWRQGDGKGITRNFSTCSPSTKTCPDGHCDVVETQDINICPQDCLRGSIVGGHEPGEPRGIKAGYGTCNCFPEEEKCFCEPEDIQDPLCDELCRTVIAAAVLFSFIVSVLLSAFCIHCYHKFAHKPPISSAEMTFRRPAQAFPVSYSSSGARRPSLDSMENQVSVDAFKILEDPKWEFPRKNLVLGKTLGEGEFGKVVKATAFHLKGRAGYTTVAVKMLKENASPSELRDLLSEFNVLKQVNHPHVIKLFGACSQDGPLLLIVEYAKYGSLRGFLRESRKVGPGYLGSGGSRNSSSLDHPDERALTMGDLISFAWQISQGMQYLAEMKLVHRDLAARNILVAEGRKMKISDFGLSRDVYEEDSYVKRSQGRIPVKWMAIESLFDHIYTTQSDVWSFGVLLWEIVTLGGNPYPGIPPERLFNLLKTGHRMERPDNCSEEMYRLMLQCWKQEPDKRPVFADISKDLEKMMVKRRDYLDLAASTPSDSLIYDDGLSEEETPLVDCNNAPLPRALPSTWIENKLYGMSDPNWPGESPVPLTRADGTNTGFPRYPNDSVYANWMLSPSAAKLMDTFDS

Chain of Proto-oncogene tyrosine-protein kinase receptor Ret (Homo sapiens) (P07949 whole entry): as the sequence (P07949 whole entry Y791F) above, with F791Y counted along it
Chain of Platelet-derived growth factor receptor beta (Homo sapiens) (P09619 whole entry): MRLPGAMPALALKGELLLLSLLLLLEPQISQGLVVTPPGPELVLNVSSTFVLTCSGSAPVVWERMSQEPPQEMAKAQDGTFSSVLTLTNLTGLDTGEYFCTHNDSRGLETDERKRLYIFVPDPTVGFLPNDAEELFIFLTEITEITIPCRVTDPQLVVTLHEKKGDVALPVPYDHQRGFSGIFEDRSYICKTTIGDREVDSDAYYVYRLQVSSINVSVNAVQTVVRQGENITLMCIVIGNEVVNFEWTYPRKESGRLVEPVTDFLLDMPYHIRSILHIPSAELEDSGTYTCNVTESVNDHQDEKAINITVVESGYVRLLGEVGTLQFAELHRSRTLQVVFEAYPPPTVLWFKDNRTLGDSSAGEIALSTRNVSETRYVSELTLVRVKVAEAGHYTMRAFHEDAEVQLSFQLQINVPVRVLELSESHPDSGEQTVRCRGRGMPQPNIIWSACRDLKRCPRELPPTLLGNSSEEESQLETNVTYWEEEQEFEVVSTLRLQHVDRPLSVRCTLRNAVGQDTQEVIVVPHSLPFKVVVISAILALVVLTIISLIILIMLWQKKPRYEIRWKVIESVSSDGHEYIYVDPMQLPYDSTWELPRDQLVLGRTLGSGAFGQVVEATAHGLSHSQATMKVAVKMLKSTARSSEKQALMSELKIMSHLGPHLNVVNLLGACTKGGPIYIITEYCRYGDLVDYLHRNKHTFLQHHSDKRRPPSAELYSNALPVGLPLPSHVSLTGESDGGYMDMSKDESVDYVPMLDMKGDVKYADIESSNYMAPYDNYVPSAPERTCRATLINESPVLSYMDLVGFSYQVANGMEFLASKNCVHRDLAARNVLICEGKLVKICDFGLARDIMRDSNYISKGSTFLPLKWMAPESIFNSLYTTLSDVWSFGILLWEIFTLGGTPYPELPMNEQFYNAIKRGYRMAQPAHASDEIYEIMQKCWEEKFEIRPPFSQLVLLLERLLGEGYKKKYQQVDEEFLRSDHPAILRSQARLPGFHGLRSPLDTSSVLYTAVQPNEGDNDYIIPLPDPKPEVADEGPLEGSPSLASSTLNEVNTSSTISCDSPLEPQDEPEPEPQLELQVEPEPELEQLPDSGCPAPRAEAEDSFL
Chain of Protein-tyrosine kinase 2-beta (Homo sapiens) (Q14289 whole entry, looked up): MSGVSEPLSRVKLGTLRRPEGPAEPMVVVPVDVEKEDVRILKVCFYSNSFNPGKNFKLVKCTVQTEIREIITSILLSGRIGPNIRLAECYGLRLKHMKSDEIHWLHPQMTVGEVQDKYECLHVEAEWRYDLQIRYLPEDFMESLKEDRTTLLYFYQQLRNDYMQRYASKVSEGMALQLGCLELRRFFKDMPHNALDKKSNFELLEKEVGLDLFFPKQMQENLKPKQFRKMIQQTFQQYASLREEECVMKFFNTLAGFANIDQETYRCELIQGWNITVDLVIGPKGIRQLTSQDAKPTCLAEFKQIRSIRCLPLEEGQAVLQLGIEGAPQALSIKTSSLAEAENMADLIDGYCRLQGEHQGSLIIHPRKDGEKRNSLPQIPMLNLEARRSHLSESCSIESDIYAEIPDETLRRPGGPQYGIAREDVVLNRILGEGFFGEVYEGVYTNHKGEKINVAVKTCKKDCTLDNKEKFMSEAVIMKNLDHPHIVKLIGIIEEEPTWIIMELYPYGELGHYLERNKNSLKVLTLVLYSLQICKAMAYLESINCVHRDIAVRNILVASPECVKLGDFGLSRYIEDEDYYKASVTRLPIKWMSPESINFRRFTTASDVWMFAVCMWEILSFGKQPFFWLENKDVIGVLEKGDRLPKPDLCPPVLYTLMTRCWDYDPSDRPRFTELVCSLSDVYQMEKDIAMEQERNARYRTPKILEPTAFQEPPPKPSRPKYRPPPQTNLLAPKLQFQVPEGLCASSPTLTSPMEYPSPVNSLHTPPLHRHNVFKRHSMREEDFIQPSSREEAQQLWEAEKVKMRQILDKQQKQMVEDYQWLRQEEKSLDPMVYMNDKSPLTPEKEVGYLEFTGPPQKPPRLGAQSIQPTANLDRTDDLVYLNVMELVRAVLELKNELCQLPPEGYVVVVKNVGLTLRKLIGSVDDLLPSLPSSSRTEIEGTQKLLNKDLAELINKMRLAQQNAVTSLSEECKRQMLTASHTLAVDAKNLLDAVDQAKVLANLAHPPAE
Chain of Tyrosine-protein kinase FRK (Homo sapiens) (P42685 whole entry): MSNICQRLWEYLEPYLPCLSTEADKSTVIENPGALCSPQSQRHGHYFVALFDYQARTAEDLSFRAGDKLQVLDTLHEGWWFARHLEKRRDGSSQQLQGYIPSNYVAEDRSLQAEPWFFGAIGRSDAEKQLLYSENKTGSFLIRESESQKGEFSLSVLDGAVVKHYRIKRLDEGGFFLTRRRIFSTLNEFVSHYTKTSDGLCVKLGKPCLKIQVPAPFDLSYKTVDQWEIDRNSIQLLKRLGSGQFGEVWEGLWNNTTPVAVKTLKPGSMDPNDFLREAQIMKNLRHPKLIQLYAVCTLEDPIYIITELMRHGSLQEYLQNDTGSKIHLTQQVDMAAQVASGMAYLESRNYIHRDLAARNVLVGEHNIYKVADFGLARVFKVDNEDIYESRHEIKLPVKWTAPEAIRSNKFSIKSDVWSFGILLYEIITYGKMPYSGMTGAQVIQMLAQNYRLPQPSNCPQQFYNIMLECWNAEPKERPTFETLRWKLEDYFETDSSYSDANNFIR
Chain of Proto-oncogene tyrosine-protein kinase receptor Ret (Homo sapiens), P07949 [V804L] (P07949 whole entry V804L): as the sequence (P07949 whole entry Y791F) above, with F791Y, V804L counted along it

The term inhibition denotes the drop in the measured response relative to a control, in per cent. Take `COc1ccccc1Nc1ncc(-c2ccccc2)o1`: the inhibition was 47.7% in test [1]; 3.68% in [2]; 5.01% in test [3]; 0.49% in test [4]; 11.1% in test [5]; 5.4% in [6]. Moreover, the inhibition in test [7] worked out at 6.88%; in test [8] it was 3.68%; in test [9] it was 5.75%; in test [10] it was 9.37%.
As to `Cc1cccc(-c2n[nH]cc2-c2ccc3ncccc3n2)n1`, the inhibition in test [1] is 26.5%; in test [2] it was 1.55%; in [3], -0.81%; in [4], -4.16%; in test [5], 0.67%; in [6] it was 1.65%. Moreover, the inhibition in test [7] is 15.1%; in test [8] it was -1.82%; in test [9], 2.72%; in [10], 3.64%.
Consider `CCCN1CCC=C(c2ccc(Nc3nc(Nc4ccccc4C(N)=O)c4cc[nH]c4n3)c(C)c2)C1`, for which the inhibition was 37.2% in test [1]; 1.94% in [2]; 4.17% in test [3]; 78% in test [4]; 94.9% in [5]; 5.97% in test [6]. Besides, the inhibition came to 24.3% in [7], 18.6% in [8], 58.3% in test [9] and 9.36% in [10].
`COC(=O)Nc1nc2cc(Oc3ccc(NC(=O)Nc4cccc(C(=O)O)c4)cc3)ccc2[nH]1`: the inhibition in test [1] was 16.2%; in [2], 0.4%; in test [3], 0.91%; in test [4] it was -5.8%; in [5], 6.37%; in test [6], 7.47%. Besides, the inhibition amounted to 14.1% in [7], 2.8% in [8], 15% in [9] and 1.53% in test [10].
In the case of `CCCN1CCC(Oc2cc(Nc3nc(Nc4cccc(F)c4C(N)=O)c4cc[nH]c4n3)c(OC)cc2Cl)CC1`, the inhibition is 8.63% in test [1]; -0.17% in [2]; 0.23% in test [3]; 38.2% in test [4]; 92.4% in test [5]; 7.67% in test [6]. The inhibition in [7] was found to be 12.8%; in test [8], 3.55%; in test [9] it was 15.5%; in test [10], 4.36%.
For `CC(C)=Cc1cccc2c1/C(=N/Nc1ccc(S(N)(=O)=O)cc1)C(=O)N2`, the inhibition was determined as 62.6% in test [1]; 1.44% in [2]; 5.49% in test [3]; 3.24% in test [4]; 27.5% in [5]; 14.8% in test [6]. Moreover, the inhibition came out at 60.7% in test [7], 16.4% in test [8], 67.4% in test [9] and 6.44% in [10].
`CCn1c(-c2nonc2N)nc2c(C#CC(C)(C)O)nc(CN3CCCC3)cc21`: the inhibition in test [1] is 12.2%; in test [2], 0.91%; in [3] it was -0.12%; in test [4], -0.18%; in [5], -7.23%; in test [6] it was -0.08%. The inhibition in test [7] was determined as 9.99%; in test [8], 0.92%; in [9] it was 4.79%; in [10], 5.91%.
Take `COc1cc2ncn(-c3cc(O[C@@H](C)c4ccccc4Cl)c(C(N)=O)s3)c2cc1OC`: the inhibition is 68.2% in [1]; 5.42% in test [2]; 4.28% in test [3]; -0.4% in [4]; 14% in test [5]; 33.6% in test [6]. The inhibition in [7] came out at 72.1%; in test [8], 8.18%; in test [9], 38.3%; in [10], 32.5%.
As to `N#Cc1c(NC(=O)c2cccc3ccccc23)sc2c1CCCC2`, the inhibition came to 9.27% in [1]; 2.64% in test [2]; 1.48% in test [3]; 2.95% in test [4]; 5.82% in test [5]; 5.35% in test [6]. The inhibition in [7] was 5.82%; in test [8] it was 3.1%; in test [9], 3.6%; in test [10] it was 5.18%.
As to `COc1cc2c(cc1Nc1nc(N3CCc4ccccc43)c3cc[nH]c3n1)N(C(=O)CN(C)C)CC2`, the inhibition in test [1] turned out to be 3.27%; in test [2] it was 0.34%; in [3], 0.69%; in [4], 59.7%; in test [5] it was 90%; in test [6], 3.49%. Moreover, the inhibition in test [7] is 9.16%; in test [8], 0.54%; in [9] it was 4.92%; in test [10] it was 1.4%.
Take `O=C1NC(=O)C(c2ccccc2Cl)=C1Nc1cccc(O)c1`: the inhibition in test [1] worked out at 3.43%; in [2] it was 0.88%; in [3], 0.39%; in test [4], 5.7%; in [5], 8.51%; in test [6], 1.55%. Further, the inhibition in test [7] was 7.91%; in test [8], 3.61%; in [9], 2.98%; in test [10], 2.99%.
Turning to `COc1ccc(COc2ccc(Cc3cnc(N)nc3N)cc2OC)cc1`, the inhibition in [1] was 10%; in test [2], -0.22%; in test [3], 2.07%; in [4], -3.39%; in test [5] it was -2.43%; in test [6], 9.65%. In addition, the inhibition in test [7] stood at 9.77%; in test [8] it was 6.53%; in test [9] it was 9.69%; in test [10], 12.4%.
For the molecule `O=C1NC(=O)C(c2ccc(Cl)cc2)=C1Nc1ccc(Cl)c(C(=O)O)c1`, the inhibition in test [1] was 6.67%; in [2], -0.84%; in test [3], 0.85%; in [4], -2.28%; in test [5], 3.24%; in test [6], 3.14%. For the same molecule, the inhibition in test [7] was 2.98%; in [8], 0.34%; in test [9] it was -0.69%; in [10], 0.25%.
Take `Nc1nc(-c2ccc3c(c2)C(=Cc2cc(Br)c(O)c(Br)c2)C(=O)N3)cs1`: the inhibition is 7.52% in [1]; 0.6% in test [2]; 3.29% in [3]; -1.15% in test [4]; 6.43% in test [5]; 7.13% in test [6]. The inhibition in [7] is 12.3%; in [8], 1.75%; in test [9], 9.79%; in test [10], 3.97%.
Turning to `CCN1CCC(CC(=O)Nc2n[nH]c3nc(-c4cccs4)c(Br)cc23)CC1`, the inhibition is 14.4% in test [1]; -1.17% in [2]; -0.21% in test [3]; -9.91% in [4]; 1.65% in test [6]; 3.8% in [7]. The inhibition in test [8] is 0.08%; in test [9] it was -2.04%; in test [10] it was -1.87%.
Take `Cc1ccc(C(=O)NC2CCCCC2)cc1-c1ccc(C(=O)NCC2CC2)cc1`: the inhibition came out at 9.04% in [1]; 0.19% in test [2]; 0.68% in [3]; 3.32% in [4]; 9.58% in [5]; 5.5% in test [6]. Besides, the inhibition in test [7] was determined as 7.84%; in [8], 5.44%; in test [9], 4.79%; in test [10], 10.8%.

These data come from ChEMBL document CHEMBL1961873, “Compounds: GSK PKIS; Assays: Nanosyn kinase panel” (2012).
